Several values for one entry are separate records, joined by “and”; a condition that tells them apart may be missing. Equal values may be shown once. Results filed as inconclusive are left out. Activity calls are given as the source filed them. Unless noted, calls follow the shape of the dose curve; as a rule, active = well fitted curve in the direction sought with a large enough effect in the repeat runs; inconclusive = weak or mixed curves; inactive = no such curve, though single readings can be large; an effect the other way counts as inactive or inconclusive.
Key:
[1] = molecular target: Thyrotropin receptor (Homo sapiens) (UniProt P16473); assay: qHTS assay to identify small molecule agonists of the thyroid stimulating hormone receptor (TSHR) signaling pathway (AID 1224843; calls by dose curve; also: nearly all actives have a fitted effect of over 45% in size)
How it was run: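 Using 15 concentrations per compound in triplicate, cAMP production was monitored in TSHR-HEK293 cells after 30 min compound incubation at RT; HTRF reagents followed, with fluorescence intensity recorded after 1 h.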

[2] = qHTS assay to identify small molecule agonists of the hypoxia (HIF-1) signaling pathway - cell viability counter screen (AID 1224844; calls by dose curve; also: nearly all actives have a fitted effect of over 50% in size)
How it was run: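 Viability counter screen: HRE-bla ME-180 cells plated 5 hrs before compound addition, treated 17 hrs at 37C and 5% CO2, then CellTiter-Glo added after the FRET reporter read; luminescence after 30 min.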

[3] = qHTS assay to identify small molecule agonists of H2AX (AID 1224845; active = well fitted activation curve with a large enough effect in the signal ratio in the repeat runs, not every such curve was filed as active; the % refers to the signal ratio)
How it was run: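 Wild-type CHO-K1 cells plated overnight, then exposed 3 hr at 37C to compounds at 15 concentrations (0.76% DMSO). Lysed, then HTRF anti-pH2AX(S139)-cryptate/anti-H2AX-d2 detection after 24 hr at room temperature; emissions 665 and 620 nm.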

[4] = qHTS assay to identify small molecule agonists of the hypoxia (HIF-1) signaling pathway (AID 1224846; active = well fitted activation curve with a large enough effect in the signal ratio in the repeat runs, not every such curve was filed as active; the % refers to the signal ratio)
How it was run: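 Agonist mode reporter screen. ME-180 cells stably expressing bla under HRE control received test compounds in DMSO for 17 hrs (37C, 5% CO2), and beta-lactamase activity was then detected with the CCF4-AM FRET substrate.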

[5] = qHTS assay to identify small molecule agonists of H2AX - cell viability counter screen (AID 1224847; calls by dose curve; also: top concentration of the series differs between compounds; nearly all actives have a fitted effect of over 30% in size)
How it was run: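 CHO-K1 cells plated overnight at 37C, then exposed 3 h at 37C to compounds at 15 concentrations (0.76% DMSO final). Viability by CellTiter-Glo luminescence after 30 min at room temperature.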

[6] = qHTS RealTime-Glo MT Cell Viability Assay in HepG2 cells - 24 hour (AID 1224867); also: nearly all actives have a fitted effect of over 50% in size
How it was run: (§1)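 Cell number in HepG2 cultures estimated from NanoLuc luminescence generated by metabolic reduction of a prosubstrate by living cells. The homogeneous, nonlytic format allowed repeated reads at 0, 8, 16, 24, 32 and 40 h of compound exposure.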

[7] = qHTS RealTime-Glo MT Cell Viability Assay in HEK293 cells - 32 hour (AID 1224868); also: top concentration of the series differs between compounds; nearly all actives have a fitted effect of over 50% in size
How it was run: (§2)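 Homogeneous bioluminescent viability format in HEK293 cells (600 cells/well). Following 5 h at 37 C/5% CO2, 23 nL compound was pintooled; the signal was measured repeatedly during 40 h incubation.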

[8] = A CellTox Green Cytotoxicity Assay to monitor cytotoxicity in HEK293 cells - 0 hour (AID 1224869); also: nearly all actives have a fitted effect of over 50% in size
How it was run: (§3)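 Dead-cell fluorescence measured kinetically: asymmetric cyanine dye, HEK293, 600 cells/well, 5 h settle, 23 nL cpd/DMSO, 37 C, reads 0–40 h every 8 h.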

[9] = qHTS RealTime-Glo MT Cell Viability Assay in HepG2 cells - 40 hour (AID 1224870); also: nearly all actives have a fitted effect of over 50% in size
How it was run: (§4)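 HepG2 cells mixed with RealTime-Glo MT reagents (NanoLuc plus cell-permeant prosubstrate) were seeded at 600 cells/well, incubated 5 h at 37 C/5% CO2, then pinned with compounds in DMSO; nonlytic luminescence tracked viability during 40 h treatment.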

[10] = A CellTox Green Cytotoxicity Assay to monitor cytotoxicity in HEK293 cells - 40 hour (AID 1224871); also: nearly all actives have a fitted effect of over 45% in size
How it was run: as §3

[11] = qHTS RealTime-Glo MT Cell Viability Assay in HEK293 cells - 16 hour (AID 1224872)
How it was run: as §2

[12] = qHTS RealTime-Glo MT Cell Viability Assay in HepG2 cells - 8 hour (AID 1224873); also: nearly all actives have a fitted effect of over 55% in size
How it was run: as §4

[13] = A CellTox Green Cytotoxicity Assay to monitor cytotoxicity in HEK293 cells - 24 hour (AID 1224875); also: nearly all actives have a fitted effect of over 45% in size
How it was run: as §3

[14] = A CellTox Green Cytotoxicity Assay to monitor cytotoxicity in HepG2 cells - 16 hour (AID 1224876); also: nearly all actives have a fitted effect of over 45% in size
How it was run: (§5)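 First, HepG2 cells (600/well) mixed with reagent were plated; second, after 5 h at 37 C they received compounds via pintool; third, fluorescence was measured at 0 h through 40 h at 8 h intervals.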

[15] = qHTS RealTime-Glo MT Cell Viability Assay in HepG2 cells - 32 hour (AID 1224877); also: nearly all actives have a fitted effect of over 55% in size
How it was run: as §1

[16] = A CellTox Green Cytotoxicity Assay to monitor cytotoxicity in HepG2 cells - 24 hour (AID 1224878); also: nearly all actives have a fitted effect of over 45% in size
How it was run: as §5

[17] = A CellTox Green Cytotoxicity Assay to monitor cytotoxicity in HepG2 cells - 40 hour (AID 1224879); also: nearly all actives have a fitted effect of over 40% in size
How it was run: as §5

[18] = qHTS assay to identify small molecule antagonists of the estrogen related receptor (ERR) signaling pathway from Tox21 library (AID 1224848); also: nearly all actives have a fitted effect of over 50% in size
How it was run: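 Tox21 10K compounds in DMSO tested for ERR pathway antagonism in NTP's ERR cell line; 18 h, 37 C exposure; ONE-Glo luminescence.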

[19] = qHTS assay to identify small molecule agonists of the estrogen related receptor (ERR) signaling pathway from Tox21 library (AID 1224849; calls by dose curve; also: nearly all actives have a fitted effect of over 15% in size); settings: ERR reporter cell line, ONE-Glo luciferase, 18 h
How it was run: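 Quantitative HTS in agonist format: NTP ERR cell line, compounds transferred in DMSO after 6 h plating, 18 h incubation at 37 C, ONE-Glo luminescence endpoint.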

[20] = qHTS RealTime-Glo MT Cell Viability Assay in HEK293 cells - 40 hour (AID 1224874); settings: RealTime-Glo luminescence; max response: stronger effect = lower value; also: nearly all actives have a fitted effect of over 50% in size
How it was run: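 600 HEK293 cells per well, dispensed already mixed with RealTime-Glo MT reagents. Compound dosing came 5 h later. The same wells were read for luminescence at 0, 8, 16, 24, 32 and 40 h of exposure at 37 C.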
% is scaled to controls: 0 for no effect and ±100 for the full control effect.

Thyrotropin receptor (Homo sapiens), sequence (P16473 whole entry, looked up): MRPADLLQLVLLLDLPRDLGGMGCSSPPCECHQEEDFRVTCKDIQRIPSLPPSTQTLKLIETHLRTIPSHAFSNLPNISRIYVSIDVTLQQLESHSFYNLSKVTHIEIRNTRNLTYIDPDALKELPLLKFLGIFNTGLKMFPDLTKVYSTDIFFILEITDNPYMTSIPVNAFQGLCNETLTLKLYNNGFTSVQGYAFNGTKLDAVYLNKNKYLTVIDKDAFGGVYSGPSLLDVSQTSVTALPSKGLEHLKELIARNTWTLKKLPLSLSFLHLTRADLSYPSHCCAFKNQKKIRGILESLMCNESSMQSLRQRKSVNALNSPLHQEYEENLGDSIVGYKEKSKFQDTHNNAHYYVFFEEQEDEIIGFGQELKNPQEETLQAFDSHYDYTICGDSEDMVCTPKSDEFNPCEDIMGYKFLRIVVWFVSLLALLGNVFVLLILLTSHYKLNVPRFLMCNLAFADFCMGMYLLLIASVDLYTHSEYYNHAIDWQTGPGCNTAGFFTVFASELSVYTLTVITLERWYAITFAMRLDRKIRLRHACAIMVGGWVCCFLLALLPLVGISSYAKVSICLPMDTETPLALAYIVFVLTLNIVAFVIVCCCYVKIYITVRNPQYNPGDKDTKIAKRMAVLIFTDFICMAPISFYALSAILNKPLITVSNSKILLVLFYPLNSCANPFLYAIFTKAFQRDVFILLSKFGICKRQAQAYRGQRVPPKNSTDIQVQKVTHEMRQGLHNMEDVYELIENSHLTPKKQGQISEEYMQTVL

CC(O)C(=O)O (stereo unspecified)
inactive: outcome [1] | Potency [2] | outcome [3] | outcome [4] | outcome [5] | Potency [6] | Potency [7] | outcome [8] | Potency [9] | Potency [10] | Potency [11] | outcome [12] | Potency [13] | Potency [14] | Potency [15] | Potency [16] | Potency [17]

CC(O)CO (stereo unspecified)
inactive: outcome [1] | Potency [2] | outcome [3] | outcome [4] | outcome [5] | Potency [18] | activity change, positive = activation ([19]; at 8.39 µM (top of the series)) -3.08% | activity change, positive = activation ([19]; at 92.4 µM (top of the series)) -3.85% and -1.76% | Potency [6] | Potency [7] | outcome [8] | Potency [9] | Potency [10] | Potency [11] | outcome [12] | Potency [13] | Potency [14] | Potency [15] | Potency [16] | Potency [17]

CC(=O)OCC(COC(C)=O)OC(C)=O
inactive: outcome [1] | Potency [2] | outcome [3] | outcome [4] | outcome [5] | Potency [18] | activity change, positive = activation ([19]; at 42.5 µM (top of the series)) 6.67% | activity change, positive = activation ([19]; at 92.4 µM (top of the series)) -0.709% and 8.04% | Potency [6] | Potency [7] | outcome [8] | Potency [9] | Potency [11] | outcome [12] | max response [20] 1.3% and 11.6% and 13.6% | Potency [13] | Potency [14] | Potency [15] | Potency [16] | Potency [17]

CC(=O)Nc1nnc(S(N)(=O)=O)s1
inactive: outcome [1] | Potency [2] | outcome [3] | outcome [4] | outcome [5] | Potency [6] | Potency [7] | outcome [8] | Potency [9] | Potency [10] | Potency [11] | outcome [12] | max response [20] 3.91% and 1.75% and 9.79% | Potency [13] | Potency [14] | Potency [15] | Potency [16] | Potency [17]

CCOc1ccc(NC(=O)CC(C)O)cc1 (stereo unspecified)
inactive: outcome [1] | Potency [2] | outcome [3] | outcome [4] | outcome [5] | Potency [6] | Potency [7] | outcome [8] | Potency [9] | Potency [11] | outcome [12] | Potency [13] | Potency [14] | Potency [15] | Potency [16] | Potency [17]

O=C(O)CCC(=O)O
inactive: outcome [1] | Potency [2] | outcome [3] | outcome [4] | outcome [5] | Potency [18] | activity change, positive = activation ([19]; at 42.5 µM (top of the series)) 5.73% | activity change, positive = activation ([19]; at 92.4 µM (top of the series)) 5.97% and 1.48% | Potency [6] | Potency [7] | outcome [8] | Potency [9] | Potency [11] | outcome [12] | max response [20] 9.17% and -2.49% and -2.75% | Potency [13] | Potency [14] | Potency [15] | Potency [16] | Potency [17]

Reference: PubChem BioAssay (Tox21)
